Values without a mark were called inactive. Records with an inconclusive call do not appear. A call without a number means that no potency is given here. Active and inactive are the calls of the source. Unless noted, calls come from the whole dose curve.
Key:
[1] = Nuclear factor erythroid 2-related factor 2/antioxidant responsive element (Nrf2/ARE) small molecule agonists: qHTS cell viability counter screen in human keratinocytes (AID 1919968; active = well fitted curve in the direction sought with a large enough effect in the repeat runs; an effect the other way counts as inactive or inconclusive; note: nearly all actives have a fitted effect of over 55% in size; note: potency is the fitted concentration of half-maximal effect)
Procedure, shortened: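 In human HaCaT keratinocytes stably expressing an ARE-driven luciferase, compound exposure lasted 23 h at 37 C under 5% CO2. Viable cells are quantified with a protease-based fluorogenic reagent (CellTiter-Fluor) read 1 h after addition.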

[2] = Nuclear factor erythroid 2-related factor 2/antioxidant responsive element (Nrf2/ARE) small molecule agonists: luciferase reporter gene qHTS assay in human keratinocytes (AID 1919969); note: nearly all actives have a fitted effect of over 35% in size; note: potency is the fitted concentration of half-maximal effect
[3] = target: Gonadotropin-releasing hormone receptor (Homo sapiens) (UniProt P30968); experiment: Human gonadotropin-releasing hormone receptor (GnRHR) small molecule agonists, calcium flux assay in GnRHR-HEK293 cells (AID 1920063); note: nearly all actives have a fitted effect of over 35% in size
Procedure, shortened: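 Intracellular calcium rise is the read-out: engineered human GnRHR HEK293 cells, dye-loaded, are exposed to DMSO-dissolved compounds and fluorescence at Ex/Em 480/540 is tracked for 3 min.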

[4] = target: KiSS-1 receptor (Homo sapiens) (UniProt Q969F8); experiment: Human kisspeptin (KISS1R) small molecule agonists, calcium flux assay in KISS1R-HEK293 cells (AID 1920064; active = well fitted curve in the direction sought with a large enough effect in the repeat runs; an effect the other way counts as inactive or inconclusive)
Procedure, shortened: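 Concentration-response testing used 15 concentrations in triplicate on human KISS1R-expressing HEK293 cells. Calcium-dependent fluorescence (Ex/Em 480/540) was followed kinetically for 3 min after compound transfer.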

[5] = G protein-coupled receptor (GPCR) small molecule agonists, calcium flux assay: HEK293 wild type cell line counter screen (AID 1920065)
Procedure, shortened: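 Fluorescence intensity signals activation. After overnight (18 h) culture and a 1 h calcium dye load at 37 C, compounds are added by pin tool and the plate read at 480/540 nm for 3 min in 1 s steps.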

[6] = p53 small molecule agonists, cell-based qHTS assay with human liver microsomes (AID 1963577);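 note: p53 response element beta-lactamase reporter cells with liver microsomes plus NADPH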
Procedure, shortened: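 Metabolically competent format: test substances, human liver microsomes and NADPH (both 0.5 mg/mL final) incubated with p53RE-bla cells 16 h at 37 C. Beta-lactamase reporter signal then quantified by fluorescence.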

[7] = p53 small molecule agonists, cell-based qHTS assay with rat liver microsomes (AID 1963578)
Procedure, shortened: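 Each plate received p53RE-bla cells, then compound, then rat liver microsomes and NADPH (both 0.5 mg/mL final). Plates were held 16 h at 37 C, and beta-lactamase activity was detected with LiveBLAzer over 2 h.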

[8] = p53 small molecule agonists, cell-based qHTS assay with rat liver microsomes: qHTS cell viability counter screen (AID 1963580); note: nearly all actives have a fitted effect of over 45% in size; note: potency is the fitted concentration of half-maximal effect
Procedure, shortened: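 Cytotoxicity counter screen: intracellular ATP read by CellTiter-Glo luminescence in the p53 reporter wells. HCT-116 p53RE-bla cells were treated for 16 h at 37 C alongside rat liver microsomes and NADPH, each 0.5 mg/mL final.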

[9] = p53 small molecule agonists, cell-based qHTS assay: qHTS cell viability counter screen (AID 1963581); note: nearly all actives have a fitted effect of over 45% in size; note: potency is the fitted concentration of half-maximal effect
Procedure, shortened: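 Luminescence from CellTiter-Glo, reflecting ATP content, serves as the cytotoxicity measure; it is taken after the 2 h reporter substrate step in HCT-116 p53RE-bla cells dosed for 16 h at 37 C.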

[10] = target: 5-hydroxytryptamine receptor 2A (Homo sapiens) (UniProt P28223); experiment: 5-hydroxytryptamine receptor 2A (HTR2A) small molecule antagonists, cell-based qHTS assay (AID 1963586); note: nearly all actives have a fitted effect of over 45% in size
Procedure, shortened: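 CHO cells stably expressing human HTR2A were plated for 18 h at 37 C, then loaded with calcium dye for 1 h. Compounds were preincubated 5 min at room temperature before DOI (4 nM solution) was added. Kinetic fluorescence was read for 3 min.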

[11] = target: 5-hydroxytryptamine receptor 2A (Homo sapiens) (UniProt P28223); experiment: 5-hydroxytryptamine receptor 2A (HTR2A) small molecule agonists, cell-based qHTS assay (AID 1963587); note: nearly all actives have a fitted effect of over 30% in size
Procedure, shortened: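 Kinetic calcium-flux fluorescence (2 min, 1 sec intervals) after compound addition in agonist mode. HTR2A-CHO cells were cultured 18 h, then dye-loaded 1 h at 37 C.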

[12] = target: Muscarinic acetylcholine receptor M1 (Homo sapiens) (UniProt P11229); experiment: Cholinergic receptor muscarinic 1 (CHRM1) small molecule antagonists, cell-based qHTS assay (AID 1963588); note: nearly all actives have a fitted effect of over 40% in size; note: potency is the fitted concentration of half-maximal effect
Procedure, shortened: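 Compounds were tested at 15 concentrations in three independent runs. Dye-loaded CHRM1-CHO cells were exposed 5 min at room temperature before stimulation by acetylcholine added at 50nM. Intracellular calcium was read kinetically on FDSS for 3 min.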

[13] = target: Muscarinic acetylcholine receptor M1 (Homo sapiens) (UniProt P11229); experiment: Cholinergic receptor muscarinic 1 (CHRM1) small molecule agonists, cell-based qHTS assay (AID 1963589); note: nearly all actives have a fitted effect of over 35% in size
Procedure, shortened: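 Fluorescent calcium dye reports M1 activation in stably transfected CHO cells. Compounds, 15 concentrations, added after 1 h dye loading at 37 C; kinetic reading at 1 sec intervals.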

[14] = cAMP Responsive Elements (CRE) small molecule agonists, cell-based qHTS assay (AID 1963590)
Procedure, shortened: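 Compound exposure lasted 3 h at 37 C/5% CO2 in CRE-bla HEK 293T cells grown in assay medium with 10% dialyzed FBS and 25 mM HEPES. Reporter signal came from LiveBLAzer B/G FRET substrate, 2 h, room temperature.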

[15] = cAMP Responsive Elements (CRE) small molecule antagonists, cell-based qHTS assay (AID 1963591; active = well fitted inhibition curve with a large enough effect in the signal ratio in the repeat runs, not every such curve was filed as active; the % refers to the signal ratio; note: potency is the fitted concentration of half-maximal effect)
Procedure, shortened: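 Stimulation used NKH477 at a final 0.25 uM for 3 h in compound-treated CRE-bla HEK293T cells, seeded 18 h beforehand. Reporter activity was measured with LiveBLAzer B/G FRET substrate after 2 h at room temperature.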

[16] = target: Beta-2 adrenergic receptor (Homo sapiens) (UniProt P07550); experiment: Adrenergic beta2 receptor (ADRB2) small molecule antagonists, cell-based qHTS assay (AID 1963592); note: nearly all actives have a fitted effect of over 50% in size; note: potency is the fitted concentration of half-maximal effect
Procedure, shortened: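 Assay format: CHO-ADRB2 cells, 18-20hr seeding at 37C/5% CO2, then compound plus 1nM isoproterenol agonist mix for 0.5hr RT. Homogeneous time-resolved fluorescence cAMP detection after 1hr, expressed as 665/615 nm ratio.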

[17] = target: D(2) dopamine receptor (Homo sapiens) (UniProt P14416); experiment: Dopamine D2 receptor (DRD2) small molecule agonists, cell-based qHTS assay (AID 1963594); note: nearly all actives have a fitted effect of over 35% in size
Procedure, shortened: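 cAMP accumulation in DRD2-HEK293 cells measured by HTRF after 1 h detection; compounds added 10 min before NKH477 (200nM […]) forskolin-analogue stimulation, 30 min at room temperature, with Ro20-1724 present at 0.1 mM final.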

[18] = target: D(2) dopamine receptor (Homo sapiens) (UniProt P14416); experiment: Dopamine D2 receptor (DRD2) small molecule antagonists, cell-based qHTS assay (AID 1963595; active = well fitted inhibition curve with a large enough effect in the signal ratio in the repeat runs, with a control signal flat; the % refers to the signal ratio)
Procedure, shortened: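 Readout: HTRF cAMP, cAMP-d2 competing with cellular cAMP for anti-cAMP cryptate, read after 1 h. Cells: DRD2-HEK293. Conditions: 0.1 mM Ro20-1724, 12 nM quinpirole, 200 nM NKH477, 30 min RT.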

[19] = p53 small molecule agonists, cell-based qHTS assay (AID 1963582; active = well fitted activation curve with a large enough effect in the signal ratio in the repeat runs, not every such curve was filed as active; the % refers to the signal ratio)
Procedure, shortened: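 After plating, p53RE-bla cells sat 5 h in the incubator; compounds or DMSO vehicle were pinned in; a 16 h incubation at 37 C followed; FRET substrate was added and, 2 h later at RT, fluorescence was measured.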

Chain of Gonadotropin-releasing hormone receptor (Homo sapiens) (P30968 whole entry, looked up): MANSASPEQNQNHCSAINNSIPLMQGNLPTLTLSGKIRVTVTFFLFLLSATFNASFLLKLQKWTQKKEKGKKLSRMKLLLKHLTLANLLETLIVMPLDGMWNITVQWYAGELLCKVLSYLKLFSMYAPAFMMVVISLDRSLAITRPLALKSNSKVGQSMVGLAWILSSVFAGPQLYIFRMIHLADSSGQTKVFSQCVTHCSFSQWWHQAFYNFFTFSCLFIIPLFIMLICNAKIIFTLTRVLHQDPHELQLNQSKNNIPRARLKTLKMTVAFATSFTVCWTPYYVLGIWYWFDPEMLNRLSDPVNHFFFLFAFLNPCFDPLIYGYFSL
Chain of Beta-2 adrenergic receptor (Homo sapiens) (P07550 whole entry, looked up): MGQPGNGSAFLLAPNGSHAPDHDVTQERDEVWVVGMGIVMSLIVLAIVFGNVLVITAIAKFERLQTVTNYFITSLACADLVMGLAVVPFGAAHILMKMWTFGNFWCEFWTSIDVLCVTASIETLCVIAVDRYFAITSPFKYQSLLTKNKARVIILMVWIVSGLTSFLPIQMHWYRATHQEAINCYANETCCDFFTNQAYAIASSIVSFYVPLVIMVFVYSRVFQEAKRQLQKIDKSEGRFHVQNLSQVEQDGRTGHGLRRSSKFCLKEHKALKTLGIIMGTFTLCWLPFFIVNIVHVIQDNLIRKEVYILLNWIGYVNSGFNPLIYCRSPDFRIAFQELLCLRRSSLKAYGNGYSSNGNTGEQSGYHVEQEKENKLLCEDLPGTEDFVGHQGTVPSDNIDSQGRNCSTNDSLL
Chain of Muscarinic acetylcholine receptor M1 (Homo sapiens) (P11229 whole entry, looked up): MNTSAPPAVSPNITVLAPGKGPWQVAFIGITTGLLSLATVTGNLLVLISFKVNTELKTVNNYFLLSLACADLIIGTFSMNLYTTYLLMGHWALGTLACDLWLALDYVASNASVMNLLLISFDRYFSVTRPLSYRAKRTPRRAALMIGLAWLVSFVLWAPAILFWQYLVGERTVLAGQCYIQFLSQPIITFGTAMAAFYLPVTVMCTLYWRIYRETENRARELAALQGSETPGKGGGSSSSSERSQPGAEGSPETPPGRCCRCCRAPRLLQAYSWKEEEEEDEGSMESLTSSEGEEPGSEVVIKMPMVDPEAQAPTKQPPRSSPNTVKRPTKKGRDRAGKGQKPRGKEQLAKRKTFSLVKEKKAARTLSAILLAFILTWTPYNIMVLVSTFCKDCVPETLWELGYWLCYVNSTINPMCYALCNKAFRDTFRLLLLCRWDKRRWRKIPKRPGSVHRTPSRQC
Chain of 5-hydroxytryptamine receptor 2A (Homo sapiens) (P28223 whole entry, looked up): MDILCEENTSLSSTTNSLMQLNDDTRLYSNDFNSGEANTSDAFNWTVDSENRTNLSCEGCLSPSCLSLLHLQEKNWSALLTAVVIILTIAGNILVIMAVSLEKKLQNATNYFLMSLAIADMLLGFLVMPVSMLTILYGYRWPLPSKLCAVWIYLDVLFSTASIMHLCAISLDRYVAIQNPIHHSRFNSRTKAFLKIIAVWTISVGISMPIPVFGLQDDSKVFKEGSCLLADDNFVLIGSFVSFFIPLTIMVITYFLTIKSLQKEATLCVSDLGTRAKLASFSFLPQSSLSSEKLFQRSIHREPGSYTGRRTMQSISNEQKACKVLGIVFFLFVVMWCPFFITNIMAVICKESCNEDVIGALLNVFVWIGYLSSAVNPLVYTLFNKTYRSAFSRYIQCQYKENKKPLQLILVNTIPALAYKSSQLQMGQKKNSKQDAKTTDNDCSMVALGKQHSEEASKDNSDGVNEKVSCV
Chain of KiSS-1 receptor (Homo sapiens) (Q969F8 whole entry, looked up): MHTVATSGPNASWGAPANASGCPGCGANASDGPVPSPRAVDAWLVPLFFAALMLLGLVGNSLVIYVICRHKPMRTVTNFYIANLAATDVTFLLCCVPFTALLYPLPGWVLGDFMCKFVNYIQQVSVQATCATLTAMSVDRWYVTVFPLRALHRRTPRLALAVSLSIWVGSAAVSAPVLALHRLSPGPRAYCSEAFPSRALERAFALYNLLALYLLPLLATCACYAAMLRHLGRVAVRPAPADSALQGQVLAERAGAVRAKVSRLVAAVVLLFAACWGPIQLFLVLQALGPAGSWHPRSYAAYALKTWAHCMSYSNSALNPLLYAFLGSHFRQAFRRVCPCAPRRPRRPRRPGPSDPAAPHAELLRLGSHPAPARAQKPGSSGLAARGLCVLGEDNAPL
Chain of D(2) dopamine receptor (Homo sapiens) (P14416 whole entry, looked up): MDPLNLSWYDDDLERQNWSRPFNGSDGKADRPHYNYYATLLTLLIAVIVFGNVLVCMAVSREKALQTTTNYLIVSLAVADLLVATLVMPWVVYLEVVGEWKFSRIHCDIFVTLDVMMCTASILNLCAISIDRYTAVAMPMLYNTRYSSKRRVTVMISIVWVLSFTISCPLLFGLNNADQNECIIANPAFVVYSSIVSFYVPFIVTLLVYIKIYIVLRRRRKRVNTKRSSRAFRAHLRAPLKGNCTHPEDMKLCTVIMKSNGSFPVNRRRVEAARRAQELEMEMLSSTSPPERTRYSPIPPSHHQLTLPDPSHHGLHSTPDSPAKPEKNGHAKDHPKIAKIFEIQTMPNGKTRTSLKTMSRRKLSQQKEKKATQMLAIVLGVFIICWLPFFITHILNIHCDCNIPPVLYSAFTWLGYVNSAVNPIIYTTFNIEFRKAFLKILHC

| SMILES | Potency [1] | Potency [2] | Potency [3] | outcome [4] | outcome [5] | Potency [6] | Potency [7] | Potency [8] | Potency [9] | Potency [10] | Potency [11] | Potency [12] | Potency [13] | Potency [14] | Potency [15] | Potency [16] | Potency [17] | Potency [18] | Potency [19] |
| --- | --- | --- | --- | --- | --- | --- | --- | --- | --- | --- | --- | --- | --- | --- | --- | --- | --- | --- | --- |
| CC(C)=CCC[C@H](C)CCO | inactive | inactive | inactive | inactive | inactive | inactive | inactive | inactive | inactive | inactive | inactive | inactive | inactive | inactive | inactive | inactive | inactive | inactive | – |
| NC12CC3CC(CC(C3)C1)C2 | inactive | inactive | inactive | inactive | inactive | inactive | inactive | inactive | inactive | – | – | – | – | inactive | inactive | inactive | inactive | inactive | inactive |
| CC1=NC(C)OC1C (stereo not given) | inactive | 61.1 µM (active) | inactive | inactive | inactive | inactive | inactive | inactive | inactive | inactive | inactive | inactive | inactive | – | – | – | inactive | inactive | – |
| CN(CCOc1ccc(NS(C)(=O)=O)cc1)CCc1ccc(NS(C)(=O)=O)cc1 | inactive | inactive | inactive | inactive | inactive | inactive | inactive | inactive | inactive | inactive | inactive | 8.18 µM (active) | inactive | inactive | inactive | inactive | inactive | inactive | – |
| O=c1[nH]sc2cc(Cl)ccc12 | 18.8 µM (active) | 13.3 µM (active) | inactive | inactive | inactive | inactive | inactive | inactive | inactive | inactive | inactive | inactive | inactive | – | – | – | inactive | inactive | – |
| Cc1nc2ccccc2n1Cc1ccc(Cl)cc1 | 1.68 µM (active) | inactive | inactive | inactive | inactive | inactive | inactive | inactive | inactive | – | inactive | inactive | inactive | – | inactive | inactive | – | inactive | – |
| CCCCCCCCCCn1cc[n+](CCCCCCCCCC)c1C | 21.7 µM (active) | inactive | inactive | inactive | inactive | inactive | inactive | 32.4 µM (active) | 36.4 µM (active) | – | – | 2.98 µM (active) | inactive | – | 21.7 µM (active) | 27.3 µM (active) | inactive | – | – |

From PubChem BioAssay (Tox21)
